From PubChem BioAssay
Calls of active or inactive are those of the source.

Assays:
[1] = small molecules captured by biotinylated probe aFSTL3 – biochemical, small-molecule microarray, fluorescence 635/667, stem cell growth factor project, primary screen (AID 1064); details: higher = more signal;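 further: measures binding of the biotinylated anti-FSTL3 antibody to printed compounds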
[2] = binders from COS7 lysate, DM2A8 probe, primary screen, torsin A project, cell lysate, small-molecule microarray, fluorescence 635/667 (AID 1065); details: higher = more signal, COS7 lysate expressing mutant human TOR1A
[3] = small molecules captured by biotinylated probe aFGF2 – biochemical, small-molecule microarray, fluorescence 635/667, stem cell growth factor project, primary screen (AID 1067); details: higher = more signal;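 further: measures binding of biotinylated aFGF2 protein to printed compounds on slides; z-score merges feature fluorescence and signal-to-noise across triplicate slides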
[4] = small molecules captured by biotinylated probe aFGF10 – biochemical, small-molecule microarray, fluorescence 635/667, stem cell growth factor project, primary screen (AID 1071); details: higher = more signal;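 further: score merges 667 nm spot intensity and signal to noise from triplicate slides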
[5] = target: Neurogenic locus notch homolog protein 2 (Homo sapiens) (UniProt Q04721); assay: small molecules binding Notch2 protein – biochemical, small-molecule microarray, 635 nm fluorescence, stem cell growth factors, primary screen (AID 1073); details: higher = more signal
Neurogenic locus notch homolog protein 2 (Homo sapiens), sequence (Q04721 whole entry, looked up, canonical isoform): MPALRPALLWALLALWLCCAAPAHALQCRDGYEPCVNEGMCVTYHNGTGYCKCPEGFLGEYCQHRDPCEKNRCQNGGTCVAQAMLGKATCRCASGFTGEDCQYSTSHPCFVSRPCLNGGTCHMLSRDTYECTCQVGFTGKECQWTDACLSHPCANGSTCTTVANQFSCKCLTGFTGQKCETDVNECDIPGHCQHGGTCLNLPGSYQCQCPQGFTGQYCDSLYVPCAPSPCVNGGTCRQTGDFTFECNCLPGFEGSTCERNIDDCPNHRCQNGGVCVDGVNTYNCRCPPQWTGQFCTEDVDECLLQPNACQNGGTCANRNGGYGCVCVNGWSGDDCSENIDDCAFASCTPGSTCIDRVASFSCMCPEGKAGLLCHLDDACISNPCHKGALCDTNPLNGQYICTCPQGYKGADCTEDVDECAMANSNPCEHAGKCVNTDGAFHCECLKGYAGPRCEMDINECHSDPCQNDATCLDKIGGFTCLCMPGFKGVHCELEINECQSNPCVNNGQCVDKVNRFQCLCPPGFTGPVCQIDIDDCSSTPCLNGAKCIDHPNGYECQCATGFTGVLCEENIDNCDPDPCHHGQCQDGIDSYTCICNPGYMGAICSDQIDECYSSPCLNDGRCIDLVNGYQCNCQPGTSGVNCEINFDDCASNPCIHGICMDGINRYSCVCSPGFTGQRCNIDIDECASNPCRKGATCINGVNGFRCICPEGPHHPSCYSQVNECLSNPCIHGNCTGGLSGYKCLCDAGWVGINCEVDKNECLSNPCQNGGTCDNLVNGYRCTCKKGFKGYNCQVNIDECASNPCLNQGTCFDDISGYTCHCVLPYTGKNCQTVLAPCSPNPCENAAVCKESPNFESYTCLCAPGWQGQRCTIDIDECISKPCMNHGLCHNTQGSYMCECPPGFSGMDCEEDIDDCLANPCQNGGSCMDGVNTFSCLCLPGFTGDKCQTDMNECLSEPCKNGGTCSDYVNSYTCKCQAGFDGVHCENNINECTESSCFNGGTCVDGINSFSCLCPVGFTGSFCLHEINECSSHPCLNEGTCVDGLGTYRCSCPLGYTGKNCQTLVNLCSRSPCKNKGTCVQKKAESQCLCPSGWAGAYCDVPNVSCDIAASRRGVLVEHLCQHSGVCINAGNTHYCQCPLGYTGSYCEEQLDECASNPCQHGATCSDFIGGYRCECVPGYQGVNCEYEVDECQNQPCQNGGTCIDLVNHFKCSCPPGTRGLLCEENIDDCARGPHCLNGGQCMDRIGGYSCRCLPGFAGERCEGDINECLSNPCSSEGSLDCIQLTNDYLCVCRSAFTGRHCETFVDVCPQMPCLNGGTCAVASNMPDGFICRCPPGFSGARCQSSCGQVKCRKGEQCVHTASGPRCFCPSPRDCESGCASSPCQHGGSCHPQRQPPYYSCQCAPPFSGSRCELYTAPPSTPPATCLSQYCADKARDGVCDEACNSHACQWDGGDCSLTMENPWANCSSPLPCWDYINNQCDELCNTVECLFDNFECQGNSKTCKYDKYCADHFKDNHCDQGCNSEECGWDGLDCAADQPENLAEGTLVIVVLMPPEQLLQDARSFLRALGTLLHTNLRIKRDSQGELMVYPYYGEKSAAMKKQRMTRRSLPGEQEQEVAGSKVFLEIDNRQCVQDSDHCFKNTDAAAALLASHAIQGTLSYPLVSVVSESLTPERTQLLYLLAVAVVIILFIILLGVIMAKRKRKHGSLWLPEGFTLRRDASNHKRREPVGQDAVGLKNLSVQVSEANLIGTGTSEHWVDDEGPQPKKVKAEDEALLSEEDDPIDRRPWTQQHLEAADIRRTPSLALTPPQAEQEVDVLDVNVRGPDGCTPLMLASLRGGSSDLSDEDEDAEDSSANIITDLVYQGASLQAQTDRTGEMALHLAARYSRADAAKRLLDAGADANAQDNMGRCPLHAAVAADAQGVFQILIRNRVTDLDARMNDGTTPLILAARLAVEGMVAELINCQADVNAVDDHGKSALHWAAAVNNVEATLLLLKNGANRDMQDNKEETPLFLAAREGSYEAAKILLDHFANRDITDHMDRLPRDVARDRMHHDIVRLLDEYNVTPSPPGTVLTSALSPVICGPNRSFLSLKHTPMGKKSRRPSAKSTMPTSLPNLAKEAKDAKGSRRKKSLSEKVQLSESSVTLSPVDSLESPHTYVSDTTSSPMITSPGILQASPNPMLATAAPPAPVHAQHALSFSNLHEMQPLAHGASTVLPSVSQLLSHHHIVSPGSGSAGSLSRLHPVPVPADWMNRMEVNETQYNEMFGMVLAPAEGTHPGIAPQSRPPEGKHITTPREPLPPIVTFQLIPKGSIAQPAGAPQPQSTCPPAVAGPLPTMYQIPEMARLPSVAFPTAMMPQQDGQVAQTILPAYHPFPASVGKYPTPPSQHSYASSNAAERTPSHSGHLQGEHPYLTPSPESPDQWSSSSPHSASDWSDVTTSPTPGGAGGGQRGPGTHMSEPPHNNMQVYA

[6] = target: Pro-neuregulin-1, membrane-bound isoform (Homo sapiens) (UniProt Q02297); assay: small molecules binding neuregulin-1 protein – biochemical, small-molecule microarray, fluorescence 635/667, psychiatric disease protein project, primary screen (AID 1075); details: NRG1 binding, 635 nm fluorescence, higher = more signal;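 further: score combines 667 nm spot fluorescence with signal to noise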
Pro-neuregulin-1, membrane-bound isoform (Homo sapiens), sequence (Q02297 whole entry, looked up, the tested form may be a part, canonical isoform): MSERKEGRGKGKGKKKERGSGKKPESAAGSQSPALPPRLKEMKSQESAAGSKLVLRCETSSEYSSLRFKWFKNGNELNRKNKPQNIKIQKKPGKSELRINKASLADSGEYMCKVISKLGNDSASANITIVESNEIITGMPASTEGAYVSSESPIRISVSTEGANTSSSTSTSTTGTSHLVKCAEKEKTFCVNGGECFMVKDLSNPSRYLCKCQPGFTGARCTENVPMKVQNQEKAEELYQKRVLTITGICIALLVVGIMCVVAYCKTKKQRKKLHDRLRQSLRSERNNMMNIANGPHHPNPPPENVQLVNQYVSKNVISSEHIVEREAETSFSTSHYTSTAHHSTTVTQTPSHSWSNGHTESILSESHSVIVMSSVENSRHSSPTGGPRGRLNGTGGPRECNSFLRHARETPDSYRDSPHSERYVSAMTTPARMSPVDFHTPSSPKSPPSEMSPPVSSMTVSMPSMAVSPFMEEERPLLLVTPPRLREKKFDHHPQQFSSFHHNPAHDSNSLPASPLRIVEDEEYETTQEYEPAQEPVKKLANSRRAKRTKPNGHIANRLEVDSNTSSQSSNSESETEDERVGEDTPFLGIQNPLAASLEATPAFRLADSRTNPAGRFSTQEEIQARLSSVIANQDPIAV

[7] = tested on: Neuregulin-1 EGF-like domain; assay: small molecules binding NRG1 EGF domain – biochemical, small-molecule microarray, 635 nm fluorescence, primary screen (AID 1081); details: higher = more signal;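 further: binding of the protein to compounds printed on small-molecule microarray slides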
[8] = FRG1 expression reporter modulators in myotubes – cell-based, C2C12 myotubes, firefly/Renilla luciferase, luminescence, FRG1 inhibition for FSHD, primary screen (AID 1084); details: FRG1 promoter luciferase, higher = more signal, called active from +8 up or from −8 down
[9] = small molecules captured by biotinylated probe aFST – biochemical, small-molecule microarray, fluorescence 635/667, stem cell growth factor project, primary screen (AID 1086); details: higher = more signal;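 further: score merges 667 nm fluorescence with signal-to-noise of each printed compound spot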
[10] = binders of probe aHhip on microarray, primary screen, stem cell growth factor project, biochemical, small-molecule microarray, fluorescence 635/667 (AID 1087); details: higher = more signal;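 further: score merges spot fluorescence at 667nm with spot signal to noise ratio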
[11] = tested on: PRMT1 (protein arginine N-methyltransferase 1); assay: small molecules binding arginine methyltransferase PRMT1 – biochemical, small-molecule microarray, 635 nm fluorescence, primary screen (AID 1088); details: higher = more signal;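 further: binding of Prmt1 protein to compounds spotted on small-molecule microarray slides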
[12] = growth effects on S. cerevisiae YJM789 – YJM789 clinical isolate, OD600, 24 h, basal, primary screen (AID 1089); details: higher = more signal, called active from +8 up or from −8 down;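 further: growth of clinical yeast isolate S. cerevisiae YJM 789 seeded 1000 cells per well; test concentration not given here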
[13] = S. pombe growth modifiers, basal conditions – strain 972, OD600, 24 h, no modulator, primary screen (AID 1090);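 further: basal condition with compound alone and no growth modifier present; test concentration not given here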; details: S. pombe 972 growth, higher = more signal, called active from +8 up or from −8 down
[14] = budding yeast growth modifiers under rapamycin – strain BY4716, OD600, 96 h, primary screen (AID 1091); further: test concentration not given here; details: S. cerevisiae BY4716 + rapamycin, higher = more signal, called active from +8 up or from −8 down
[15] = target: Torsin-1A-interacting protein 2 (Homo sapiens) (UniProt Q8NFQ8); assay: small molecules binding lysate-expressed LULL1 – cell lysate, human LULL1 lysate, 635/667 nm fluorescence, primary screen (AID 1092); details: small-molecule microarray, hLULL1 lysate binding, 635 nm fluorescence; higher = more signal;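 further: probe is lysate of COS7 cells overexpressing human LULL1; score merges per-feature 667 nm fluorescence with signal-to-noise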
Torsin-1A-interacting protein 2 (Homo sapiens), sequence (Q8NFQ8 whole entry, looked up): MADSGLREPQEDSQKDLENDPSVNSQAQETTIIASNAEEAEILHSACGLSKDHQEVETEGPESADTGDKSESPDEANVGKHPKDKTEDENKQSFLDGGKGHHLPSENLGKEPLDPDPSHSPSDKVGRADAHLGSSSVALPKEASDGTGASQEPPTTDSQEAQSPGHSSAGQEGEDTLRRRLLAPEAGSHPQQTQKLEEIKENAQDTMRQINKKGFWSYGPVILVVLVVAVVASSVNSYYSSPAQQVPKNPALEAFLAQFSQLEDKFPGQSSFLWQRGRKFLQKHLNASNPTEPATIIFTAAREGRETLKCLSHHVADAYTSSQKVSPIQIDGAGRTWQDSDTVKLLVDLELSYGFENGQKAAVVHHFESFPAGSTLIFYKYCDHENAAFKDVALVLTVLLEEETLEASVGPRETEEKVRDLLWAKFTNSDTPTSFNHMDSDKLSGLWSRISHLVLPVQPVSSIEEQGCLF

[16] = optical density change of DRC41 E. coli – strain DRC41, OD650, 24 h, E. coli filamentation project, primary screen (AID 1093);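 further: MC1000 strain lacking acrAB efflux and sulA so SOS filamentation is blocked; test concentration not given here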; details: E. coli DRC41 growth, higher = more signal, called active from +8 up or from −8 down
[17] = probe aLefty2 binding to arrayed compounds – biochemical, biotinylated probe, 635/667 nm fluorescence, primary screen (AID 1094); details: small-molecule microarray, higher = more signal;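 further: score merges spot fluorescence near 667 nm with spot signal-to-noise ratio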
[18] = tested on: Noggin (protein binding on small-molecule microarray); assay: small molecules binding Noggin protein – biochemical, 635/667 nm fluorescence, primary screen (AID 1095); details: 635 nm fluorescence, higher = more signal;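 further: score merges 667 nm feature fluorescence with signal to noise over triplicate slides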
[19] = target: Neurogenic locus notch homolog protein 3 (Homo sapiens) (UniProt Q9UM47); assay: small molecules binding NOTCH3 protein – biochemical, 635/667 nm fluorescence, primary screen (AID 1096); details: small-molecule microarray, 635 nm fluorescence, higher = more signal
[20] = probe aEGFR binding to arrayed compounds – biochemical, biotinylated probe, 635/667 nm fluorescence, primary screen (AID 1097); details: small-molecule microarray, higher = more signal;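 further: probe is a biotinylated anti-EGFR antibody binding compounds printed on slides; score combines fluorescence near 667 nm and signal to noise of each spot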

SMILES | composite z-score [1] | composite z-score [2] | composite z-score [3] | composite z-score [4] | composite z-score [5] | composite z-score [6] | composite z-score [7] | z-score [8] | composite z-score [9] | composite z-score [10] | composite z-score [11] | z-score [12] | z-score [13] | z-score [14] | composite z-score [15] | z-score [16] | composite z-score [17] | composite z-score [18] | composite z-score [19] | composite z-score [20]
CCOC(=O)C[C@H]1[C@H](OC(=O)Cc2ccc3c(c2)OCO3)[C@@H](NC(=O)c2ccc(-c3ccccc3)cc2)c2cc(OCCCO)ccc2N1C(=O)Cc1ccc(OC)cc1 | -0.429 | 0.816 | -0.0636 | 0.412 | 0.819 | 0.337 | 0.269 | -3.25 (inactive) | 0.339 | -0.415 | 0.81 | -1.32 (inactive) | -1.09 (inactive) | 0.105 (inactive) | 0.826 | 1.09 (inactive) | 0.0163 | 0.185 | 0.921 | 0.0881
CC(C)C[C@@H]1NC(=O)[C@H]2C[C@@H](C(=O)NCCCCCCN)[C@@H](c3ccc(O)cc3)N2C1=O | 0.839 | 0.252 | -0.0212 | -0.0652 | -0.277 | 0.612 | 1.1 | -0.811 (inactive) | 0.472 | 0.134 | 1.17 | -0.582 (inactive) | -0.464 (inactive) | -0.283 (inactive) | 2.32 | -0.11 (inactive) | 0.679 | 0.696 | 0.529 | 0.125
O=C1O[C@@H](c2ccccc2)[C@@H](c2ccccc2)N2[C@@H](c3ccccc3OCCO)[C@]3(C(=O)Nc4ccc(C#CC5=CCCCC5)cc43)[C@@H](C(=O)Nc3nc4ccccc4s3)[C@H]12 | -0.177 | 0.106 | -0.0267 | 1.09 | 1.11 | 0.792 | 0.94 | 0.197 (inactive) | 0.438 | -0.0346 | 1.56 | 1.37 (inactive) | 1.8 (inactive) | 2.58 (inactive) | 2.4 | 0.901 (inactive) | 0.123 | 0.82 | 0.993 | 0.0224
C[C@@]1([C@@H](NC(=O)c2ccccc2)c2ccc(-c3ccccc3)cc2)C[C@H]1C1CCCCC1 | 0.742 | -0.671 | 0.0891 | -0.227 | 1.16 | -0.0156 | -0.382 | 2.09 (inactive) | 0.57 | 0.122 | -1.93 | -0.0151 (inactive) | 0.443 (inactive) | 0.32 (inactive) | 0.429 | -1.48 (inactive) | 0.527 | -0.992 | -1.42 | 0.247
COCCOC(=O)N1C(=O)[C@@]2(c3cc(C#Cc4ccc(OC)cc4)ccc31)[C@H](C(=O)N1CCCCCCC1)[C@H]1C(=O)O[C@H](c3ccccc3)[C@H](c3ccccc3)N1[C@@H]2c1ccc(OCCO)cc1 | 2.85 | 1.49 | 0.233 | 0.662 | 0.845 | 1.01 | 0.972 | -0.738 (inactive) | 2.43 | 3.2 | 1.55 | -0.821 (inactive) | 0.0405 (inactive) | 3.27 (inactive) | 2.29 | 2.36 (inactive) | 1.59 | 2.1 | 1.01 | 0.4
COc1cc(CO)cc(I)c1O[C@H]1C=C(C(=O)NCCO)C[C@@H](N(CCN2CCOCC2)C(=O)C2CCOC2)[C@@H]1O (stereo not given in full) | -0.458 | 0.158 | -0.12 | 0.501 | -0.0056 | -0.0813 | -0.479 | -1.22 (inactive) | 0.0409 | 1.25 | 0.815 | -0.263 (inactive) | -0.62 (inactive) | -0.679 (inactive) | -0.367 | 2.36 (inactive) | -0.0636 | 0.407 | 0.51 | -0.099
O=C1NC(=O)C2C1C=CC(C(O)Cc1ccccc1)N2Nc1ccc(Cl)cc1Cl (stereo not given) | 0.536 | -0.169 | -0.0374 | -0.634 | 0.614 | 2 | 0.371 | 1.53 (inactive) | 0.337 | 0.176 | -0.403 | -4.33 (inactive) | -1.51 (inactive) | -0.125 (inactive) | 3.21 | 0.177 (inactive) | -0.0134 | -0.49 | 0.332 | -0.096
COc1ccc([Si](C)(C)[C@H]2[C@H](CCO)O[C@@]3(C(=O)N(C)c4c(Br)cc(C)cc43)[C@@H]2C)cc1 | 0.107 | 0.325 | -0.116 | 0.243 | 0.432 | 0.679 | 1.12 | -2.14 (inactive) | 0.299 | -0.196 | 1.49 | 0.117 (inactive) | -2.89 (inactive) | 34 (active) | 1.04 | 0.714 (inactive) | -0.1 | 0.76 | 1.1 | -0.0627
C=CCOC(=O)[C@H]1[C@@H]2C(=O)O[C@@H](c3ccccc3)[C@@H](c3ccccc3)N2[C@@H](c2ccc(OCCOC(=O)[C@@H]3C[C@@H]4C(=O)N[C@@H](CCCC[N+](C)(C)C)C(=O)N4[C@@H]3c3ccc(O)cc3)cc2)[C@]12C(=O)Nc1ccccc12 | -0.518 | 0.964 | -0.0503 | 0.439 | 0.459 | 0.206 | 1.15 | 0.277 (inactive) | -0.367 | -0.0618 | 1.55 | -1.27 (inactive) | -3.66 (inactive) | -1.02 (inactive) | 2.84 | 0.155 (inactive) | 0.236 | 1.64 | 1.12 | -0.0663
